The campaign covered roughly 360,000 compounds. About 17,000 (4.7%) were called active. Another 5% or so got no clear call; they are omitted. The full list was thinned out, with actives kept by preference. A number with no mark means an inactive call. Cut-off read from the data, not from the text of the source: active = activity change below about -50%; inconclusive = mostly about -30% to -49%; inactive = weaker than that.
experiment: qHTS for Inhibitors of Inflammasome Signaling: IL-1-beta AlphaLISA Primary Screen; conditions: THP-1 LPS/ATP IL-1B secretion, 16 h; at 57.5 µM, active compounds read low
Method in brief: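 Secreted IL-1B measured by AlphaLISA bead assay after 16 h compound exposure of THP-1 cells; compounds (final up to 57.5 uM) added 1 h before LPS (250 ng/mL) and ATP (1.25 mM) stimulation; lower signal means less secretion.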
% is set by controls: 0 for no effect and ±100 for the full control effect.

SMILES	activity change
O=C(CCc1ccccc1)Nc1ccc(NC(=O)C2CCCCC2)nc1	-9.78%
COc1cc2c(cc1CNC[C@H]1O[C@@H](n3cnc(C(N)=O)n3)[C@H](O)[C@@H]1O)OCO2	3.97%
Cc1cc(/C=C(/C#N)C(=O)Nc2ccc(Cl)cc2)c(C)n1-c1cccnc1	-3.14%
COc1cccc(CN(C)CC(=O)NCc2ccccc2Cl)c1OC	1.26%
COC1(C2=NCCN2)COc2ccccc2O1 (stereo not given)	6.63%
COCCNC(=O)C(c1ccc(C)o1)N(Cc1cccs1)C(=O)c1snc(C(N)=O)c1N (stereo not given)	18.9%
Cc1cccc(N2CCN(C(=O)COCc3cc(-c4ccc5c(c4)OCO5)on3)CC2)c1C	-0.251%
Cc1ccc(S(=O)(=O)N(CC(=O)NN=C2CCN(C)CC2)c2ccc(F)cc2)cc1	31%
CCC(=O)N1CCC(C)(C(=O)Nc2cc(OC)c(OC)c(OC)c2)C1 (stereo not given)	33.3%
COc1ccccc1N1CCN(/N=C\C(Br)=C\c2ccccc2)CC1	-66.9% (active)
O=c1[nH]cnc2c1c(-c1ccccc1)cn2-c1ccc(F)cc1	-91.8% (active)
O=C1CCNCCN1[C@H](CO)Cc1ccccc1	17.5%
COc1ccc(C/C(N)=N/OC(=O)c2ccco2)cc1OC	9.63%
CC1CCN(C(=O)c2ccc(CSc3ccc(Cl)cc3)cc2)CC1	-51.2% (active)
Cc1ccc(S(=O)(=O)CC(=O)NC(C)c2ccccc2)cc1 (stereo not given)	0.147%
O=S1(=O)CCN(Cc2ccccc2)CC1	-15.7%
CCNc1c(NS(=O)(=O)c2ccc(C3CCCCC3)cc2)c(=O)oc2ccccc12	29.7%
COc1ccc(NS(=O)(=O)c2cc(C(=O)Nc3ccccc3C(=O)O)ccc2C)cc1	11.7%
Cc1ccc2c(c1)C1CN(C)CCC1N2C(=S)Nc1ccc(Cl)cc1Cl (stereo not given)	-84.8% (active)
CC1CN/C(=C\C(=O)c2ccc(Br)cc2)C(=O)N1 (stereo not given)	-2.3%
CN(CC(=O)NC1CCN(Cc2ccccc2)CC1)S(=O)(=O)c1ccc(Cl)s1	-53.7% (active)
CCCOc1ccc(NC(=O)C2CCCNC2=O)cc1 (stereo not given)	-6.06%
COc1ccccc1-c1sc2ccccc2c1-c1ccc(Br)nc1	26.6%
CCOC(=O)/C(C#N)=C/c1cn(CCC(=O)O)nc1-c1ccc(Br)cc1	0%
CC(C)Oc1ccc(C2NC(=O)NC2=O)cc1 (stereo not given)	10.2%
